We go through 16 compounds from PubChem BioAssay (NCI).

Some test systems named below: SR leukemia; RPMI-8226 leukemia; OVCAR-5 ovarian; OVCAR-4 ovarian; SK-OV-3 ovarian; IGROV1 ovarian; OVCAR-3 ovarian; NCI/ADR-RES ovarian; OVCAR-8 ovarian; HS 578T breast.
Assay in all cases: NCI-60 one-dose screen, 48 h (100 = growth as untreated, 0 = no growth, -100 = all killed)
What all share (settings): 10 µM unless noted

The panel holds about 83,000 compounds, 20% with a hit somewhere; the sample as a whole holds those more often.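 48-hour exposure, single concentration, 96-well plates; percent growth endpoint where 0 means no net growth. Active: below 10.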 Values without a mark were called inactive. Active and inactive are the calls of the source.

`COc1cccc(NC(=O)c2sc3nc4c(cc3c2N)C(=O)CCC4)c1`: the growth in the assay on SR leukemia is 3.01% (active); in the assay on RPMI-8226 leukemia, 0.464% (active); with OVCAR-5 ovarian, 50%; with OVCAR-4 ovarian, 58.9%; in the assay with SK-OV-3 ovarian it was -2.7% (active); in the assay on IGROV1 ovarian it was 49.2%. Besides, the growth in the assay on OVCAR-3 ovarian was -2.17% (active); with NCI/ADR-RES ovarian it was -31.2% (active).
On to `CCCCC(=O)OC1CCCCC1C` (centres undefined), for which the growth in the assay on SR leukemia was 95%; with OVCAR-8 ovarian, 87%; in the assay on OVCAR-5 ovarian, 90.9%; in the assay on OVCAR-4 ovarian, 104%; with SK-OV-3 ovarian it was 89.4%; in the assay with IGROV1 ovarian, 106%. Also, the growth was 107% in the assay with OVCAR-3 ovarian, 97.6% with HS 578T breast and 96.7% in the assay with NCI/ADR-RES ovarian.
Turning to `COc1ccc(C2(Cl)c3ccccc3N(c3ccccc3)c3ccccc32)cc1`, the growth was 3.25% (active) in the assay on SR leukemia; 6.73% (active) with OVCAR-8 ovarian; 17% in the assay on OVCAR-5 ovarian; 3.18% (active) with OVCAR-4 ovarian; -11.1% (active) in the assay with SK-OV-3 ovarian; 17.5% in the assay with IGROV1 ovarian. For the same compound, the growth with OVCAR-3 ovarian was -43.9% (active); in the assay with HS 578T breast, -12.9% (active); in the assay on NCI/ADR-RES ovarian it was 21.4%.
On to `CC(CNc1nc(Nc2ccc(Cl)c(Cl)c2)nc(C(Cl)(Cl)Cl)n1)N(C)C` (centres undefined), for which the growth was -42.6% (active) with SR leukemia; -12.5% (active) in the assay on RPMI-8226 leukemia; -50.8% (active) in the assay on OVCAR-8 ovarian; 33.7% with OVCAR-5 ovarian; 25.9% in the assay with SK-OV-3 ovarian; -5.99% (active) in the assay with IGROV1 ovarian. The growth with OVCAR-3 ovarian was -67.8% (active); with HS 578T breast, -20.8% (active); in the assay with NCI/ADR-RES ovarian, -23.6% (active).
Take `Fc1ccc2nc(-c3cc(-c4ccc5c(c4)OCO5)n[nH]3)[nH]c2c1`: the growth in the assay on SR leukemia was 10%; with RPMI-8226 leukemia it was 10.3%; in the assay with OVCAR-5 ovarian it was 84.3%; in the assay on OVCAR-4 ovarian, 57.2%; in the assay with SK-OV-3 ovarian it was 70.3%; with IGROV1 ovarian, 62.3%. For the same compound, the growth in the assay with OVCAR-3 ovarian is 5.87% (active); with HS 578T breast it was 78.2%; in the assay with NCI/ADR-RES ovarian, 42.4%.
As to `COc1ccc2nc(-c3c(-c4ccccc4)nc4ncccn34)[nH]c2c1`, the growth in the assay with SR leukemia was 90.3%; in the assay with RPMI-8226 leukemia, 88%; in the assay with OVCAR-5 ovarian, 97.9%; with OVCAR-4 ovarian, 93.2%; with SK-OV-3 ovarian, 109%; in the assay on IGROV1 ovarian, 111%. The growth in the assay with OVCAR-3 ovarian and in the assay on NCI/ADR-RES ovarian was 108% throughout.
For `COc1cc(-c2cc(-c3nc4ccc(F)cc4[nH]3)[nH]n2)cc(OC)c1OC`, the growth with SR leukemia was 12.6%; in the assay on RPMI-8226 leukemia, -37.3% (active); with OVCAR-5 ovarian it was 88.5%; in the assay on OVCAR-4 ovarian, -2.29% (active); in the assay on SK-OV-3 ovarian, 13.3%; with IGROV1 ovarian, 43.6%. Also, the growth in the assay with OVCAR-3 ovarian was 24%; in the assay with NCI/ADR-RES ovarian it was -6.05% (active).
Regarding `CC(Cc1ccco1)C(=O)NC(N)=O` (centres undefined), the growth with SR leukemia was 100%; in the assay on RPMI-8226 leukemia it was 102%; in the assay with OVCAR-8 ovarian it was 101%; in the assay on OVCAR-4 ovarian it was 108%; with SK-OV-3 ovarian, 120%; in the assay on IGROV1 ovarian, 108%. For the same compound, the growth in the assay with OVCAR-3 ovarian was 111%; in the assay on HS 578T breast, 109%; in the assay with NCI/ADR-RES ovarian it was 104%.
With `COc1ccc(/C=C/C(=O)c2ccc([N+](=O)[O-])cc2)cc1`, the growth in the assay on SR leukemia was 85.4%; in the assay with RPMI-8226 leukemia, 78.9%; in the assay on OVCAR-8 ovarian it was 105%; with OVCAR-5 ovarian, 111%; with SK-OV-3 ovarian it was 103%; in the assay on IGROV1 ovarian, 105%. In addition, the growth in the assay with HS 578T breast and in the assay with NCI/ADR-RES ovarian was 106% each time.
As to `COc1ccc(-c2nc3ncccn3c2-c2nc3ccc(Br)cc3[nH]2)cc1`, the growth in the assay with SR leukemia is 61.1%; in the assay on RPMI-8226 leukemia, 60.6%; in the assay with OVCAR-5 ovarian it was 95.6%; with OVCAR-4 ovarian it was 101%; with SK-OV-3 ovarian, 105%; in the assay on IGROV1 ovarian it was 94%. Further, the growth in the assay with NCI/ADR-RES ovarian was 87.3%.
For the compound `Nc1c(C(=O)Nc2cccc(Br)c2)sc2nc3c(cc12)C(=O)CCC3`, the growth in the assay on SR leukemia was 13.7%; in the assay on RPMI-8226 leukemia, 38.3%; with OVCAR-5 ovarian, 59.3%; with OVCAR-4 ovarian, 77.2%; in the assay with SK-OV-3 ovarian it was 5.74% (active); with IGROV1 ovarian, 44%. Moreover, the values for the growth in the assay on OVCAR-3 ovarian and in the assay with NCI/ADR-RES ovarian were 5.48% (active) and 26.9%, respectively.
Regarding `COc1ccc2c(c1)C/C(=C\c1cc(-c3cc(OC)c(OC)c(OC)c3)n[nH]1)C2=O`, the growth was 57.8% with SR leukemia; 52.8% in the assay with RPMI-8226 leukemia; 97.5% with OVCAR-5 ovarian; 82.2% in the assay on OVCAR-4 ovarian; 102% in the assay with SK-OV-3 ovarian; 106% with IGROV1 ovarian. In addition, the results for the growth in the assay with HS 578T breast and with NCI/ADR-RES ovarian were 91.8% and 83.4%, respectively.
`O=c1c2sc3ncc(Br)cc3c2ncn1-c1cccc(Cl)c1`: the growth in the assay with SR leukemia was 76.6%; in the assay on RPMI-8226 leukemia it was 75.1%; in the assay with OVCAR-5 ovarian, 94.6%; with OVCAR-4 ovarian it was -25.9% (active); with SK-OV-3 ovarian, 67.6%; with IGROV1 ovarian, 83.9%. The growth with NCI/ADR-RES ovarian was 80.8%.
As to `O=c1c(CNc2ccc(S(=O)(=O)Nc3ncccn3)cc2)coc2ccccc12`, the growth in the assay with SR leukemia was 100%; with RPMI-8226 leukemia it was 73.1%; in the assay with OVCAR-5 ovarian, 96.3%; with OVCAR-4 ovarian, 104%; in the assay on SK-OV-3 ovarian, 98.7%; in the assay on IGROV1 ovarian, 95.2%. Besides, the growth in the assay on OVCAR-3 ovarian was 111%; in the assay on HS 578T breast, 102%; in the assay with NCI/ADR-RES ovarian, 104%.
Take `CCc1ccc(-c2ccc(Nc3ccccc3)nn2)cc1S(N)(=O)=O`: the growth was 9.58% (active) with SR leukemia; 27.8% with RPMI-8226 leukemia; 93% with OVCAR-5 ovarian; 87.1% in the assay on OVCAR-4 ovarian; 96.8% with SK-OV-3 ovarian; 106% in the assay with IGROV1 ovarian. Further, the growth in the assay on OVCAR-3 ovarian was 63.8%; in the assay on HS 578T breast, 84.1%; with NCI/ADR-RES ovarian, 85.6%.
In the case of `COc1ccc(-c2nc3ccccn3c2-c2nc3ccc(Cl)cc3[nH]2)cc1`, the growth was 70.3% in the assay on SR leukemia; 43.7% in the assay with RPMI-8226 leukemia; 102% with OVCAR-5 ovarian; 86% in the assay with OVCAR-4 ovarian; 107% in the assay with SK-OV-3 ovarian; 102% in the assay on IGROV1 ovarian. For the same compound, the growth is 73.9% in the assay on OVCAR-3 ovarian, 93.6% with HS 578T breast and 90.3% in the assay on NCI/ADR-RES ovarian.
